# Experimental data reported in ChEMBL document CHEMBL1157539, “Thousands of chemical starting points for antimalarial lead identification” (Nature, 2010).
# Test system: Plasmodium falciparum
# Assay: GSK_TCMDC: Inhibition of Plasmodium falciparum 3D7 in whole red blood cells, using parasite LDH activity as an index of growth. Test compounds present at 2uM
# Type: functional
row,SMILES,Inhibition [%]
1,Cl.O=S(=O)(Nc1cc2c(cc1OCc1ccccc1)CCN(C1CCC1)CC2)c1ccc(-c2ccc(Cl)cc2)cc1,92
2,CN1CCN(c2cc3c(Nc4ccc5c(cnn5Cc5ccccc5)c4)ncnc3cn2)CC1,88
3,O=C(Nc1ccc(OC2CCN(Cc3ccccc3)C2)c(Cl)c1)c1ccsc1.O=C(O)C(F)(F)F (centres undefined),93
4,CC(C)(C)OC(=O)NCC(=O)N(Cc1ccccc1)Cc1ccccc1,97
5,Cc1cccc(Cl)c1S(=O)(=O)N1CCCCC(c2ccc(C(F)(F)F)cc2)=N1,100
6,CC1CCCN(Cc2cc(Cl)cc(Cl)c2O)C1 (centres undefined),89
7,O=C(Nc1cccc(N2CCC(NCc3cnn(-c4cccc(F)c4)c3)CC2)c1)c1ccncc1,84
8,COc1ccc(NC(=O)Nc2ccc(-c3cccc(-c4nc5cccc(C)c5[nH]4)c3)cc2)cc1,100
9,OC(CNc1ccnc(Nc2ccc(Cl)cc2)n1)c1ccc(C(F)(F)F)cc1 (centres undefined),100
10,CC(Oc1ccc(Cl)cc1)C(=O)Nc1cc(C(F)(F)F)ccc1N1CCOCC1 (centres undefined),97
11,O=C(Nc1ccon1)c1cc(-c2cccnc2)nc2ccc(Cl)cc12,98
12,Cc1cccc2nc(-c3ccc(-c4ccc(CN5CCN(CC6CCCN(C)C6)CC5)cc4)s3)[nH]c12.O=C(O)C(F)(F)F (centres undefined),100
13,COc1ccc(N2CCN(CCCN3CCN(C(=O)c4ccc(/C=C/c5ccc(Cl)c(Cl)c5)cc4)CC3)CC2)c(OC)c1.O=C(O)/C=C/C(=O)O,93
14,Cc1cc(=O)[nH]c2cc(Nc3ccnc(Nc4cccc(C(N)=O)c4)n3)ccc12.Cl,99
